Assay outcomes (PubChem)
aSyn 5UTR act – Activators via SNCA 5'UTR binding, MLPCN; alpha-synuclein 5'UTR reporter, activators screen; activity score, % (tested at 7.5 µM), hits read low; 7.1% of 300,000 active; AID 1814; in the data active means activity score below about -60%
Active calls of the source: *. Shown is part of a subset that was picked to be rich in hits.

SMILES	aSyn 5UTR act
COc1ccc(OCc2cc(C(=O)N(C)Cc3cc(C4CC4)n[nH]3)no2)c(Cl)c1	-189.0*
O=C(NC(=S)Nc1nc2ccccc2s1)c1cccs1	-136.1*
Clc1ccc2oc(-c3cccnc3)nc2c1	-119.2*
CCOC(=O)c1ccc(NCCOC)c([N+](=O)[O-])c1	-90.9*
O=C(N/N=C/c1ccccc1)c1[nH]ncc1Br	-118.2*
O=C(OCc1ccccc1F)c1ccc2c(c1)-c1ccccc1C2=O	-121.2*
O=C(NCCc1ccccc1)c1ccccc1NC(=O)C1CCCCC1C(=O)O (stereo not drawn)	-146.3*
CNC(=O)/C(C#N)=C/c1ccc(-c2ccc(OC)cc2[N+](=O)[O-])o1	-76.1*
Fc1cc(F)cc(NC(=S)N2CCC(c3ccccc3)C2)c1 (stereo not drawn)	-98.8*
Cc1ccc(OCc2cc(C(=O)N3CCC(c4ccccc4Cl)C3)no2)cc1C (stereo not drawn)	-164.7*
CC(=C\c1ccccc1)/C=C1/SC(=S)N(CCCC(=O)O)C1=O	66.6
CCOC(=O)C(=Cc1ccc(-c2ccsc2C(=O)OC)o1)C(=O)OCC	-87.9*
Cc1cccc(NC(=O)c2cc3c(s2)-c2c(C)cccc2OC3)n1	-143.5*
Cc1ccc2sc3ccc(NC(=O)c4ccccc4Cl)cc3c(=O)c2c1	-109.1*
COc1ccc(OCc2cnc(Cl)s2)cc1	-82.0*
Brc1cccc2sc(N3CCCC3)nc12	-75.3*
CC(=O)c1c(C)[nH]c(C(=O)OCc2cccc(C)c2)c1C	-89.6*
CN1CCN(c2ccc(NC(=S)NC(=O)c3cccc4c(Cl)cccc34)cc2)CC1	-127.8*
CCc1ccc2nc3sc(C(=O)O)cc3cc2c1	-81.0*
O=C(c1cc(Br)c(Br)s1)N1CCN(c2ccccn2)CC1	-65.5*
O=C(Nc1ccccc1)NC1CCCCC1	-66.4*
O=C(/C=C/c1cccs1)c1ccc(Br)cc1	-95.8*
C#CCSc1nnc(-c2ccc(C)cc2)o1	-164.1*
N#C/C(=C/c1ccc(N2CCCC2)c([N+](=O)[O-])c1)c1nc2ccccc2[nH]1	-77.9*
Cc1ccc(-n2nnc(-c3cccnc3Cl)n2)cc1	-78.1*
SMILES	aSyn 5UTR act
O=C(N/N=C/c1cccc(F)c1)c1csc2c1CCCC2	-143.8*
c1ccc(CN2CCN(c3cnc4ccccc4n3)CC2)cc1	-208.4*
Cc1nc2cc(-c3ccccc3)ccc2o1	-67.4*
CCOc1ccc(C(=O)Nc2nnc(S(=O)(=O)N(C)Cc3ccco3)s2)cc1	-138.7*
CCOC(=O)c1csc(NC(=O)c2ccccc2)n1	-157.6*
CC(C)(C)C1CCC(OC(=O)CN2CCCCC2)CC1 (stereo not drawn)	-63.3*
CC(=O)N=C(N)Sc1nc2ccccc2[nH]1	-134.9*
CCOC(=O)c1[nH]c2c(c1-c1ccccc1)C(=O)CC(c1ccccc1)C2 (stereo not drawn)	-65.8*
CC(C)(C)N=Cc1cc(-c2ccccc2)sc1O	-162.0*
Cc1ccc2nc(NC(=O)c3cccc(-c4cc5ccccc5oc4=O)c3)sc2c1	-87.9*
c1ccc2c(CCNc3ncnc4nc[nH]c34)c[nH]c2c1	-72.7*
COc1cccc(-c2nnn(CC(C)=O)n2)c1	-121.8*
O=C(CNC(=O)c1ccccc1)OC1CCCCC1	-97.9*
Cc1ccc(-c2cc(N)n(-c3ccccc3)n2)cc1	-115.2*
COc1ccc(-c2coc3cc(OC)cc(OC)c3c2=O)cc1	-166.2*
COc1ccc(NC(=S)Nc2ccc(N)c([N+](=O)[O-])c2)cc1	-144.9*
Brc1ccc(-c2csc(N3CCC(c4ccccc4)C3)n2)cc1 (stereo not drawn)	-85.7*
O=C(Nc1ccncc1)c1cc2ccccc2cc1O	-78.7*
Cc1cccc(NC(=O)Nc2ccccn2)c1C	-70.6*
COC(=O)c1ccc(COc2ccc(/C=N/Nc3cccc(C(=O)O)c3)cc2)cc1	-84.4*
CCOc1ccc(C(=O)NCCc2ccccc2)cc1	61.1
c1ccc2[nH]c(SCCN3CCOCC3)nc2c1	-77.7*
COc1cccc(C2(O)CC(C(F)(F)F)=NN2C(=O)c2ccccn2)c1 (stereo not drawn)	-112.7*
O=C(Nc1ccc2oc(=O)ccc2c1)c1ccc2ccccc2c1	-66.9*
O=C(N/N=C/C(Br)=C/c1ccccc1)c1cnccn1	-110.4*
SMILES	aSyn 5UTR act
CN(C)/C=C1/C(=O)N(c2ccc([N+](=O)[O-])cc2)N=C1c1ccccc1	-115.5*
Cc1ccc(NC(=O)c2ncc(Cl)c(Cl)c2Cl)cc1C	-164.1*
O=C(NCCn1ccc2ccccc21)c1ccc2c(c1)OCO2	-108.3*
CCCCOc1ccc(-c2ncc(N)cn2)cc1	-95.3*
CC(C)=CC(=O)OCc1cc([N+](=O)[O-])cc2c1OCOC2	-110.0*
C/C(=N\Nc1ccc(F)cc1F)c1ccccc1O	-104.3*
CCOC(=O)C(C)n1cnc2c(cnn2-c2ccc(Cl)cc2)c1=O (stereo not drawn)	-135.3*
CC(C)(C)C(=O)N1CCN(c2nc3ccccc3s2)CC1	-118.9*
OCCN=c1cc(-c2ccccc2)oc2ccc(Cl)cc12	-199.3*
COc1ccc(Cl)cc1NC(=O)C1Cc2ccccc2CN1S(C)(=O)=O (stereo not drawn)	53.9
CCCOc1ccc(C(=O)Nc2ccc(C)cc2[N+](=O)[O-])cc1	-72.2*
Cc1cc(N2CCOCC2)nc2ccc(NC(=S)NC(C)C)cc12	-93.5*
Oc1ccc(F)cc1-c1cc(-c2ccc3c(c2)OCCO3)n[nH]1	-151.5*
Cc1ccccc1-c1nnc(Cc2ccccc2)o1	-136.8*
Cn1c(/C=C/c2ccccc2[N+](=O)[O-])nc2ccccc2c1=O	-132.8*
CCOC(=O)Cn1cnc(-c2ccc([N+](=O)[O-])cc2)c1	-76.6*
Cc1cc(O)c(C(=O)/C=C/c2ccc(C(C)C)cc2)c(=O)o1	-129.2*
Cc1cc(-c2csc(NC(=O)c3cccc(S(=O)(=O)N(C)C)c3)n2)c(C)n1-c1ccccc1	-83.2*
COc1ccccc1C1CC(=O)Nc2cc(C)c(C)cc21 (stereo not drawn)	62.8
Cc1ccsc1/C=N/NC(=O)C(=O)NCC(C)C	-76.5*
CN(C)C=Nc1ccc2nc3c(cc2c1)[nH]c1ccccc13	-232.7*
C=CCN(CC=C)S(=O)(=O)c1ccc2nc(NC(=O)C3CCCO3)sc2c1 (stereo not drawn)	-88.5*
O=C(Nc1ccc(Cl)cc1)Nc1ccc(-c2cnco2)cc1	-85.4*
Cc1ccc(OCc2cnc(Cl)s2)c(C)c1	-134.3*
O=C(Cn1ncc(Cl)c(Cl)c1=O)N1CCN(Cc2ccccc2)CC1	-70.7*
SMILES	aSyn 5UTR act
O=C(NCC1CCCO1)c1ccc(N2CCCCC2)nc1 (stereo not drawn)	-83.1*
CC1CCCC(C)N1CCCNC(=O)c1cc2c(s1)-c1ccccc1OC2 (stereo not drawn)	69.9
Cc1ccc(S(=O)(=O)n2nc(-c3ccc(Cl)cc3)nc2NCc2ccco2)cc1	-95.9*
CC(=O)Oc1ccccc1C(=O)Nc1ccccc1	-92.7*
Cc1cc(C(=O)CSc2nc3ccccc3c(=O)[nH]2)c(C)n1CC1CCCO1 (stereo not drawn)	-114.9*
C=CCOC(=O)/C(=C\c1ccccc1)NC(=O)c1ccc(C)cc1	-175.1*
Cn1c(SCc2c(F)cccc2Cl)nnc1-c1cccs1	-83.1*
Cc1ccc2nc(SCC(=O)c3ccccc3)nc(=O)n2c1	-111.8*
CN1CCN(CC(=O)Nc2nc(-c3c[nH]c4ccccc34)cs2)CC1	-62.5*
CC(=O)Oc1ccccc1-c1nc(/C=C/c2ccccc2)no1	-162.0*
Fc1ccc(/C=N/Nc2ccccn2)cc1	-119.6*
COC(c1ccccc1)c1nnc(CCC(=O)N(C)CCOc2ccccc2)o1 (stereo not drawn)	-82.5*
CSC1=NNC(c2ccc(C(C)(C)C)cc2)=NN1	-106.4*
